Test results from PubChem BioAssay (NCI).
The panel holds about 79,000 compounds, 15% with a hit somewhere; the sample as a whole holds those more often. Unmarked numbers belong to inactive results. The source made the active and inactive calls. Cut-off read from the data, not from the text of the source: active = growth inhibition above about 70%; inactive = the rest.

How the values were obtained:
[1] = NCI Yeast Anticancer Drug Screen. Data for the rad50 strain (AID 155);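 note: 0% = growth of vehicle-only cultures of the same strain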; conditions: S. cerevisiae rad50 strain growth inhibition; at 50.0 µM; hits give high values
Method in brief: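 Growth of the mutant yeast was measured after compound exposure and referenced to vehicle-treated cultures.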

[2] = NCI Yeast Anticancer Drug Screen. Data for the mec2-1 strain (AID 157); conditions: S. cerevisiae mec2-1 strain, at 50.0 µM, hits give high values
Method in brief: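 Cells of the genetically defined mec2-1 yeast strain are incubated with test compound. Inhibition of growth is calculated against vehicle-treated controls.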

[3] = NCI Yeast Anticancer Drug Screen. Data for the sgs1 mgt1 strain (AID 161);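 note: 0% = growth of cultures given vehicle only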; conditions: S. cerevisiae sgs1 mgt1 strain, at 50.0 µM, hits give high values
Method in brief: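 Genetically altered yeast, compound exposure, growth inhibition relative to vehicle.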

[4] = NCI Yeast Anticancer Drug Screen. Data for the cln2 rad14 strain (AID 165);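 note: 0% = growth equal to vehicle treated cultures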; conditions: S. cerevisiae cln2 rad14 strain, at 50.0 µM, hits give high values
Method in brief: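 The screen exposed genetically defined yeast (cln2 rad14) to test compounds and scored growth inhibition relative to vehicle-treated controls.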

[5] = NCI Yeast Anticancer Drug Screen. Data for the bub3 strain (AID 167); conditions: S. cerevisiae bub3 mutant strain, at 50.0 µM, hits give high values
Method in brief: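 Whole-cell yeast assay. The mutant strain was incubated with compounds, and growth inhibition was determined by comparison with vehicle-treated cells.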

[6] = NCI Yeast Anticancer Drug Screen. Data for the mlh1 rad18 strain (AID 175); conditions: S. cerevisiae mlh1 rad18 strain growth inhibition; at 50.0 µM; hits give high values
Method in brief: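 Compound-treated yeast growth, normalised to vehicle controls. Strain bears defined DNA repair mutations.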

| SMILES | growth inhibition [1] | growth inhibition [2] | growth inhibition [3] | growth inhibition [4] | growth inhibition [5] | growth inhibition [6] |
| --- | --- | --- | --- | --- | --- | --- |
| CC1(C)N=C(N)N=C(N)N1c1cccc(CCCCc2ccc(S(=O)(=O)F)c(Cl)c2)c1 | 99.5% (active) | 99.7% (active) | 99.5% (active) | 99.4% (active) | 99.3% (active) | 99.7% (active) |
| O=Cc1ccccc1O.O=Cc1ccccc1O.[Cu] | 86.2% (active) | 72.8% (active) | 88.9% (active) | 55.4% | 70.2% (active) | 92.6% (active) |
| COc1ccc2[nH]cc(CCN(C)C)c2c1 | 4.8% | -24.8% | 1.85% | 17.1% |  | -9.85% |
| CC1(C)C(=O)N(O)C(C)(C)N1N=O | 1.95% | 13.4% | 18.1% | 28.4% | 15.4% | 19.6% |
| CCCCN(CCCC)C(=O)C1C=C2c3cccc4[nH]cc(c34)CC2N(C)C1 (stereo not given) | -0.85% | -1.3% | -11.2% | -13.2% | 6.65% | 37.4% |
| [CH3][Sn]([CH3])([Br])[CH2]CCCBr | 98.9% (active) | 99.5% (active) | 99.4% (active) | 98.7% (active) | 99.1% (active) | 99.3% (active) |
| CS(=O)(=O)c1ccc([As](=O)(O)O)cc1 | 5.7% | 0.1% | 20.6% | -34.1% | 5.2% | -11.8% |
| CC(C)OP(=O)(OC(C)C)C(C)(C)O | 2.8% | 3.8% | 12.9% | 21.3% | -1.35% | -32.1% |
| OC1CN=C2c3ccccc3C(O)(c3ccc(Cl)cc3)N2C1 (stereo not given) | 23.8% | 22.1% | 37.2% | -1.9% | 22.7% | 37.5% |
| CC(/C=C/C1OC(=O)C=CC1C)=C\C(C)C/C=C/C(C)=C/C(CO)C(=O)C(C)C(O)C(C)C/C(C)=C/C(=O)O (stereo not given) | 73.1% (active) | 62.2% | 81.9% (active) | 62.6% | 77.6% (active) | 87.4% (active) |
| Clc1ccc(C2CC3CCCCN3O2)cc1 (stereo not given) | 13.6% | 3% | 5.9% | -1.1% | 11.6% | 5.45% |
| NC(=O)Nc1ccc([As](O)O)cc1 | 11.3% | -2.4% | -0.45% | 11.8% |  | 15% |
| CN1CCc2cc3c(cc2[C@H]1[C@@H]1OC(=O)c2c1ccc1c2OCO1)OCO3 | -11.4% | -38.5% | -26% | -0.25% |  | -41% |
| c1ccc([As](c2ccccc2)c2ccccc2)cc1 | 0.75% | -0.95% | -7.9% | -3.3% |  | 5.05% |
| O=C([CH-]C(=O)c1ccccc1)c1ccccc1.O=C([CH-]C(=O)c1ccccc1)c1ccccc1.[OH-].[OH-].[Ti+4] | 6.25% | -9.65% | -6.85% |  | 36.9% | 8.7% |
| O=C([CH-]C(=O)c1ccccc1)c1ccccc1.[CH2-]C.[CH2-]C.[Tl+3] | 52.3% | 35.6% | 37.2% |  | 60.1% | 55.1% |
| Nc1ccc(S(=O)(=O)F)cc1 | -22% | -54% | -34.6% | 16.8% |  | -22.2% |
| S=P1(c2ccccc2)C=C(N2CCCC2)CC1 (stereo not given) | 20.4% | 20.2% | 16.6% | 1.7% |  | 20.4% |
| O=[N+]([O-])c1cccc(C(Cl)Cl)c1 | 30.5% | -4.7% | 22.4% | 22.1% |  | -2.25% |
| O[As](O)O.S=C(S)c1ccccc1S | 7.55% | -13% | 18.7% | 28% |  | 24.9% |
| Nc1ccc(C(=O)O)cc1[As](O)O | -15.1% | -4.05% | 5.95% | -6.4% |  | -17.8% |
| CC1=CC(=O)[C@@H](O)[C@]2(C)[C@H]3[C@@]4(O)OC[C@]35[C@H]([C@@H](C)[C@H]4O)[C@@H](O)C(=O)O[C@@H]5C[C@@H]12 | 41.8% | 9.7% | 36% | 30.2% |  | 35.9% |
| NNC(=O)c1ccccc1 | -1.8% | -2.05% | -11.8% | -36% |  | -19% |

| SMILES | growth inhibition [1] | growth inhibition [2] | growth inhibition [3] | growth inhibition [4] | growth inhibition [5] | growth inhibition [6] |
| --- | --- | --- | --- | --- | --- | --- |
| NC(=O)c1cc(N(CCCl)CCCl)c([N+](=O)[O-])cc1[N+](=O)[O-] | 38.9% | -11.1% | 10.4% | 14.4% |  | 5.5% |
| Nc1nnnn1CCO | -4.7% | -13% | -17% | 6.4% |  | -13.1% |
| CCCCCC1(C(C)C)C(=O)NC(=O)NC1=O | 3.1% | 8.65% | 1.5% | 15.3% |  | 6.35% |
| CC[O-].CC[O-].O=C([CH-]C(=O)c1ccccc1)c1ccccc1.O=C([CH-]C(=O)c1ccccc1)c1ccccc1.[Ti+4] | 34.3% | 30.9% | 29.1% |  | 52.7% | 26.1% |
| CCOP(=O)(OCC)O/N=C(/c1ccccc1)C(C)C | 25.4% | 4.85% | 19.9% | 10.3% |  | 2.4% |
| OCC1CCCN2CCCCC12 (stereo not given) | 1.2% | 0.35% | -4.2% | -39.1% |  | 7.35% |
| CCOP(=O)(OCC)SC=C(Cl)Cl | -12.9% | 5.5% | 2.1% | -10.6% |  | 6.15% |
| CC(C)CCCC(C)C1CCC2C3CC=C4CC([Se][As](C)C)CCC4(C)C3CCC12C (stereo not given) | 11.1% | -0.1% | 8.55% | 14.7% |  | -7.4% |
| CN(C)P1(=O)NCC(C(C)(C)C)CO1 (stereo not given) | 26.4% | -21.1% | -5.3% | 21.6% |  | -16.8% |
| O=S1(=O)CCCCO1 | -6% | 1.65% | -10.9% | 17.2% |  | 4.4% |
| CCCCCCCC(=O)[O-].N.N.N.N.N.[Co+3].[O-][Cl+3]([O-])([O-])[O-] | -16.1% | 20.2% | -46.8% | 9.1% |  | -13.3% |
| O=S(=O)(F)c1ccccc1 | 35.8% | -0.6% | -11.4% | -59.8% |  | 6.85% |
| CC/C=C/C1(C)C(=O)NC(=S)NC1=O | 5.15% | 3.1% | -7.3% | 1.7% |  | -2.95% |
| NC(Cc1cccc(NP(=S)(NCCO)N2CC2)c1)C(=O)O (stereo not given) | -4.95% | 15.1% | 12.8% | -10.9% |  | 4.35% |
| Cc1cc(C)c(C#N)c(SSC(Cl)(Cl)Cl)n1 | 5.75% | 18.9% | 59.2% | 15.1% |  | 40.9% |
| Nn1cnnc1 | -12.9% | -7.95% | -9.7% | -9.35% |  | -16.2% |
| COc1ccc2c(c1)c(CC(C)[N+](=O)[O-])c(C)n2Cc1ccccc1 (stereo not given) | 6.5% | 8.35% | 5.65% | -9.95% |  | 6.9% |
| Cc1cc(C)c(O)c(C)c1 | 10.2% | -18.3% | -5.45% | 14.4% |  | 4.45% |
| CN1CN(c2ccccc2)C2(CCN(CCCN(C)c3ccc(F)cc3)CC2)C1=O | 0.1% | -0.4% | 6.35% | 5.85% |  | 17.3% |
| O=C1CCCN1CC#CCN1C[C@@H]2C3CCC(C3)[C@@H]2C1 | -2.8% | -8.5% | 6.25% | 29.4% |  | 27.6% |
| O=[N+]([O-])c1cccc(N=Nc2ccc(N(CCCl)CCCl)cc2)c1 | -23.4% | 0.6% | -2.55% | -27.2% |  | 11.6% |
| Oc1cc(N2CC2)c(O)cc1N1CC1 | 12.8% | 13.9% | 11.2% | -42.6% |  | 11.4% |
